Measured values: article PMC4336329 (PLoS ONE, 2015)
Screen size: about 310,000 compounds; about 14,000 (4.5%) showed an effect of 50% or more. The effect is printed as a negative number. Many of the other results were omitted from the sample, so strong results are more common in it than they were.

biological target: human ether-à-go-go-related gene (hERG) potassium channel (human, UniProt Q12809); test: primary screen, population patch clamp on CHO cells stably expressing hERG; higher = less effect of the substance
Sequence (Q12809 whole entry, looked up): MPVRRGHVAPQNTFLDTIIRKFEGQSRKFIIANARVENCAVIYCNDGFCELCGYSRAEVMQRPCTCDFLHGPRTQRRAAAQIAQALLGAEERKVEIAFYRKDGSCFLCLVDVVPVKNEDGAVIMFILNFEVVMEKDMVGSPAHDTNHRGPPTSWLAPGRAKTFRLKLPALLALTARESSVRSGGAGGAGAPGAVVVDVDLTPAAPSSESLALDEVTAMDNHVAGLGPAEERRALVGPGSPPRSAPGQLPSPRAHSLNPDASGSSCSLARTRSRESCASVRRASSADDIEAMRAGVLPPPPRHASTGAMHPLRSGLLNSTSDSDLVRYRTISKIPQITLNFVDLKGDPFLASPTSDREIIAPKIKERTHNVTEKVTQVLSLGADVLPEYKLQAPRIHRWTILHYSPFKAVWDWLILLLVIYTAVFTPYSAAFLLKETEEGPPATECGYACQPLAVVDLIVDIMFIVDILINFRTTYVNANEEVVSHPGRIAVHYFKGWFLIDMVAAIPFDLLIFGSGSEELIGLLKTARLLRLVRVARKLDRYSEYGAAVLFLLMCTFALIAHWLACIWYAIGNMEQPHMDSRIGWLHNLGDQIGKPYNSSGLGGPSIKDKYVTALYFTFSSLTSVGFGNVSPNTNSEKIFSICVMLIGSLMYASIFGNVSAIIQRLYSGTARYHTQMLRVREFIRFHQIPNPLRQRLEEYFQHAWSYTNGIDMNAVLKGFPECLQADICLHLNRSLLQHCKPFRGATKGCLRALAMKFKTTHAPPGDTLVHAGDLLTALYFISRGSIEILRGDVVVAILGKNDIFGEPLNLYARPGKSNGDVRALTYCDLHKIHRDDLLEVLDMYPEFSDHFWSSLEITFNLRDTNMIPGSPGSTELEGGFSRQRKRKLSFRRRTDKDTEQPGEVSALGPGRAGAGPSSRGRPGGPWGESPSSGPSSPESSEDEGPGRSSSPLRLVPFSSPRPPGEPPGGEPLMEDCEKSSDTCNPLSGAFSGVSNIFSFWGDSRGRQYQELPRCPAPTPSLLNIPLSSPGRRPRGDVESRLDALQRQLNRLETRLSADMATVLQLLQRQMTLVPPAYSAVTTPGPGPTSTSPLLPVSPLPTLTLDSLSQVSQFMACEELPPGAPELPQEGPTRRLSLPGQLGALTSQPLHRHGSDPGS
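Note: peak tail current of the secondary pulse compared with the same well before compound.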

| SMILES | hERG current change (%, negative = inhibition) at 10uM [%] |
| --- | --- |
| COc1ccc(CN2CCc3c([nH]c4ccccc34)C2)c(OC)c1C | -62.4 |
| O=C(c1ccc([N+](=O)[O-])cc1)N1CCN(C(=O)C2CCCCC2)CC1 | -28.5 |
| CCOC(=O)c1[nH]c2ccc(OC)cc2c1NS(=O)(=O)c1ccc(Cl)s1 | 12.9 |
| CCc1ccc(Nc2nnc(SCc3cc(=O)n4ccsc4n3)s2)cc1 | -11.5 |
| COC(=O)[C@@H]1Cc2c([nH]c3ccccc23)C(C)(C)N1C(=O)CCl | 3.24 |
| CCOC(=O)N1CCN(c2nnc(-c3ccccc3)c3ccccc23)CC1 | -22 |
| CC(C)Cn1c(N2CCN(C(=O)/C=C/c3ccccc3)CC2)nc2ccccc21 | -69.1 |
| Cc1cc(C)nc(NC(N)=NC(C)c2ccccc2)n1 (stereo not shown) | -0.0621 |
| CCOC(=O)c1sc(NC(=O)c2ccc(S(=O)(=O)N3CCCCC3)cc2)nc1-c1ccccc1 | 18.1 |
| CC(C)(C)C(=O)C[n+]1ccc(C(N)=O)cc1.[Br-] | 0.811 |
| CC(=O)c1ccc(/C=C/c2nc3ccccc3n2C)o1 | -5.96 |
| CCCOc1cccc(C(=O)Nc2cccc(NC(=O)c3ccco3)c2)c1 | -21.8 |
| Clc1ccc2nc(N3CCNCC3)nc(-c3ccccc3)c2c1 | -59.1 |
| CCCC(C)NC(=O)C1CC(=O)N(CCc2ccc(F)cc2)C1 (stereo not shown) | 9.07 |
| Cc1c(-c2ccccc2)cn2c1-c1ccc(C)n1CC2 | -0.42 |
| CCn1c2ccccc2c2cc(CN3CCN(S(=O)(=O)CC)CC3)ccc21.O=C(O)C(=O)O | -13.4 |
| Cc1nn(-c2ccccc2)c(C)c1NC(=O)COC(=O)CCc1ccccc1 | -10.2 |
| Clc1ccc(C[n+]2cc(-c3ccccc3)n3c2CCCCC3)c(Cl)c1.[Br-] | -74.4 |
| Cc1ccc(S(=O)(=O)N(C)c2c(C)ccc(S(N)(=O)=O)c2C)cc1 | -10.9 |
| Cc1cc(C)c(S(=O)(=O)NC2CCN(Cc3ccccc3)CC2)c(C)c1.Cl | -47.6 |
| CCCN(CCC)C(=O)C1CCC(CNS(=O)(=O)c2cccc3nsnc23)CC1 (stereo not shown) | -69.5 |
| COc1ccc(Nc2nc(NCCN3CCOCC3)nc(Nc3ccc(OC)cc3)n2)cc1 | -78.2 |
| CC(=C/c1ccccc1)/C=N/NC(=O)c1ccccn1 | -30.3 |
| CCOC(=O)C1CCN(S(=O)(=O)c2ccc(OCC(=O)OC)cc2)CC1 | -9.54 |
| COc1cc(C)c(CN2CCC(n3nccc3NC(=O)C3CC3)CC2)cc1C | -52.7 |
| COC(=O)c1cccc(N2C(=O)c3ccccc3S2(=O)=O)c1 | -9.36 |
| Cc1[nH]c2ccccc2c1C(=O)COC(=O)C(C)C | -6.03 |
| COc1ccc(C(CNC(=O)CSc2ccccc2F)N2CCOCC2)cc1 (stereo not shown) | 10.7 |

| SMILES | hERG current change (%, negative = inhibition) at 10uM [%] |
| --- | --- |
| COC(=O)c1cc(COC(=O)c2cccnc2SC)oc1C | -5.24 |
| C/C=C/c1ccc(OCCCCN2C(=O)NC(C)(C)C2=O)c(OC)c1 | -7.09 |
| CCN(c1ccccc1)S(=O)(=O)c1ccc2ccccc2c1 | -3.29 |
| Cc1ccc(N2CCN(C(=O)c3ccccc3F)CC2)c(C)c1 | -8.81 |
| O=c1c2ccccc2nc(Cc2cccc([N+](=O)[O-])c2)n1-c1ccc(O)cc1 | -35.5 |
| Cc1ccc(CC2C(=O)N(c3cc(Cl)ccn3)C(=O)C2C)cc1 (stereo not shown) | -9.63 |
| O=C(Nc1cccc(C(F)(F)F)c1)c1c(O)c2ccccc2[nH]c1=O | 16 |
| C[C@@]12CCC3[C@@](CCC4[C@@]3(C)CCC[C@@]4(C)C(=O)N3CCCCC3)(CC1=O)C2 (stereo partly shown) | 7.27 |
| Cc1cc(NC(=O)CSc2nc3ccc(Cl)cc3[nH]2)no1 | 9.82 |
| CN(CCCC(=O)NC1CC(C)(C)NC(C)(C)C1)S(=O)(=O)c1ccc([N+](=O)[O-])cc1 | 12.5 |
| CCOC(=O)N1CCC(Nc2ccc3nnc(-c4ccccc4)n3n2)CC1 | -82 |
| C=CCn1cc(C(=O)NCC2CCCO2)c(=O)c2cc(S(=O)(=O)N3CCCCCC3)ccc21 (stereo not shown) | -48.1 |
| CCC(=O)c1ccc(OCC(O)Cn2nc(C)c(Br)c2C)cc1 (stereo not shown) | -97.8 |
| O=C(NCc1ccco1)C1CCN(S(=O)(=O)Cc2ccccc2)CC1 | -5.29 |
| O=C(NC12CC3CC(CC(C3)C1)C2)c1ccccc1 | 6.99 |
| CC(C)(C)c1ccc(-c2nc(C#N)c(N3CCC(C(N)=O)CC3)o2)cc1 | -63.3 |
| CCn1c(SCC(=O)Nc2cc(C)on2)nnc1-c1ccco1 | -4.87 |
| CCCn1c(=O)c(Cc2ccccc2)c(O)c2ccccc21 | 1.06 |
| C/C=C/c1ccc(OCCCCOc2ccccc2C(C)=O)c(OC)c1 | -12.1 |
| CSCCC(NS(=O)(=O)c1ccc(C)cc1)C(=O)N1CCCC1 (stereo not shown) | 2 |
| O=C(COc1coc(CN2CCN(c3ccccc3F)CC2)cc1=O)NC1CCCCC1 | -21.6 |
| O=C(NCCS(=O)c1ccc(Cl)cc1)c1cccc(Cl)c1 (stereo not shown) | -12.2 |
| Cc1cccc(NC(=O)C(Cc2ccccc2)n2cccc2)c1 (stereo not shown) | -51.2 |
| Cc1cc(O)c(NC(=O)c2ccc(Br)o2)cc1C | -7.04 |
| Cc1ccc(C(=O)N/C(=C\c2cccc([N+](=O)[O-])c2)C(=O)Nc2cccc(C(=O)O)c2)cc1 | 15.2 |
| C/C(=N/NS(=O)(=O)c1cc(C)ccc1C)c1ccncc1 | 11 |
| CS(=O)(=O)O.NC(=Nc1ccccc1)NC(=O)c1nc(Cl)c(N)nc1N | -50 |
